Bioassay records (PubChem BioAssay)
Shiga toxin inh = blocks Shiga toxin action in Vero cells | Vero cells, Shiga toxin protein synthesis inhibition reporter | inhibition, % at 38.7 µM | 9.2% of 290,000 active | AID 2315; in the data active = inhibition mostly above about 28%, no sharp cut-off; inactive = mostly below about 43%; also: 0% is about no effect
Marburg entry inh = inhibitors of Marburg virus binding or cell entry; Marburg virus pseudotyped entry inhibition, cell reporter; Potency, µM (titrated, usually from 37.8 µM), for inactives: at the highest dose activity change, negative = inhibition, hits mostly inhibitors; 1.8% of 300,000 active; AID 540276; calls by dose curve; tested in HEK293 cells; also: potency is read from the fitted curve at half-maximal effect; % is scaled to controls: 0 for no effect and ±100 for the full control effect
LASV entry inh = blocks Lassa virus binding to or entry into cells; Lassa virus pseudotype entry inhibition, cell reporter; 1.2% of 300,000 active; AID 540256; Potency, µM (highest dose often 37.9 µM), inactives show at the highest dose activity change, negative = inhibition, most hits filed as inhibitors; calls by dose curve; tested in HEK293 cells; also: potency is read from the fitted curve at half-maximal effect; % is scaled to controls: 0 for no effect and ±100 for the full control effect; nearly all actives have a fitted effect of over 50% in size
HCV inh = inhibitors of hepatitis C virus infection; Huh7.5.1 HCVcc-Cre infection, luciferase reporter, 44 h; 3.4% of 340,000 active; AID 651820; Potency, µM (doses to about 41.8 µM), without a hit: at the highest dose activity change, negative = inhibition, most hits filed as inhibitors; active = well fitted inhibition curve with a large enough effect; inconclusive = small, poorly fitted or top-dose-only effect, or another doubt; inactive = no such curve, though single readings can be large or run the other way; also: potency is read from the fitted curve at half-maximal effect; % is scaled to controls: 0 for no effect and ±100 for the full control effect
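Cells (1,000/well) were plated 4 h before compound, then infected with HCVcc-Cre virus (~0.5 moi). After 44 h further culture, infection was read as luciferase luminescence following a 15 min substrate incubation at room temperature.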
FMDV inh = antivirals against foot and mouth disease virus. Potency, µM (doses to about 57.9 µM), for the others: at the top dose activity change, negative = inhibition, usual class: inhibitors. 1.2% of 410,000 active. FMDV antiviral cell-based qHTS; calls by dose curve; tested in HEK293T cells; also: read-out not given here; potency is read from the fitted curve at half-maximal effect; % is scaled to controls: 0 for no effect and ±100 for the full control effect; nearly all actives have a fitted effect of over 45% in size
CHX counter = counter-screen for Shiga toxin inhibitors: cycloheximide protein synthesis inhibition; cell reporter, cycloheximide protein synthesis inhibition counterscreen; max response, %; 12% of 300,000 active; in the data active = max response mostly above about 13%, no sharp cut-off; inactive = mostly below about 14%; also: read at 38.3 µM for the half of the compounds with a filed dose; 0% is about no effect
* hit, by the source's call; ? = inconclusive; nt = no result shown; + = active, no number; [ ] = another dose, or the depositor's remark. This is a sample that favours compounds with a hit; in the whole collection about 13% have one here.

SMILES	Shiga toxin inh	Marburg entry inh	LASV entry inh	HCV inh	FMDV inh	CHX counter
O=C(Nc1nn[nH]n1)c1cccc(Oc2ccccc2)c1	-10	6%	3%	10%	-13%	-2
CCn1c(NCc2cc(OC)ccc2OC)nc2ccccc21	69*	-9%	-21%	?	40%	30*
C=CC[C@H](CC(=O)OC(C)(C)C)C(=O)OC[C@@H]1CCCN1C(=O)[C@H](CC=C)CC(=O)N[C@H](CO)Cc1ccccc1	nt	nt	nt	?	-5%	nt
COc1ccc(OCc2cc(C(=O)N(C)Cc3cc(C4CC4)n[nH]3)no2)c(Cl)c1	138*	nt	nt	?	56%	40*
Brc1cc(Br)c2nc(-c3ccc(N4CCOCC4)cc3)ccc2c1	55*	24%	?	?	35%	38*
Cc1ccc(NC(=O)c2ccc([N+](=O)[O-])cc2Cl)nc1	125*	?	?	-5%	24%	75*
N/C(Cc1cccc2ccccc12)=N\OC(=O)c1ccccc1F	23	28%	13%	15%	7%	23*
COC(=O)c1sccc1NC(=O)Nc1ccc(OC)c(OC)c1	-6	nt	nt	3%	85%	12
CCOC(=O)c1c(NC(=O)COc2cccc(C)c2C)sc2c1CCCCC2	nt	nt	-4%[46.1 µM]	nt	-7%	nt
Cc1ccc(C(=O)NC2CCCCNC2=O)cc1C (centres undefined)	64*	?	3%[46.1 µM]	4%	20%	38*
Cc1c(C(=O)c2cccc3ccccc23)c2cccc3c2n1[C@H](CN1CCOCC1)CO3	nt	8.9µM*	21µM*	?	-29%	nt
Cc1cc2ccccc2n1CCNC(=O)c1ccc(Br)cc1	nt	2%[46.1 µM]	-13%[46.1 µM]	nt	-7%	nt
COc1ccc(N2COC3c4cccc5cccc(c45)C32)cc1 (centres undefined)	45*	-37%	-18%	?	-13%	24*
COc1cccc(NC(=S)NC(=O)/C=C/c2ccc(F)cc2)c1	nt	nt	nt	-14%	-9%	8
CCCC(=O)Nc1ccc(N2CCCCC2)cc1	110*	?	15%	6%	33%	25*
Cc1cccc(/C(N)=N/OC(=O)CCc2ccccc2)c1	52*	15%	4%	3%	nt	32*
Cc1ccc2nc(Cn3cc(C(F)(F)F)cc(Cl)c3=O)cc(=O)n2c1	-8	?	23%	16%	1%	1
CCC(=O)c1ccc(N2CCN(C(=O)c3cccs3)CC2)c(F)c1	22	nt	nt	-8%	1%	21*
CCOC(=O)CS(=O)(=O)c1ccc2ccccc2c1	-7	1%	0%	-8%	28%	-3
N/N=C(\Cc1cscn1)c1ccc(O)cc1O	80*	15%	10%	-2%	8%	36*
COc1ccc(NC(=O)c2cccc3c(Br)cccc23)cc1	22	nt	nt	-16%	28%	1
CCn1c(CNC(=O)c2ccccc2F)nnc1SCCOc1ccccc1	13	?	-29%[46.1 µM]	1%	-10%	-1
CCOc1ccccc1NC(=O)c1c(NCc2sccc2C)sc2c1CCC(C)C2 (centres undefined)	nt	nt	2%[46.1 µM]	nt	35%	nt
COc1cc(/C=N/NC(=O)Nc2ccccc2)ccc1OC(C)=O	53*	?	-17%	10%	30%	39*
CC(=O)Nc1ccc2c(c1)C(=O)N(c1ccc(C)cc1)C2=O	+	9%	3%	2%	54%	51*
SMILES	Shiga toxin inh	Marburg entry inh	LASV entry inh	HCV inh	FMDV inh	CHX counter
C/C(=N\NC(=S)Nc1ccccc1)c1c(O)n(C)c(=O)n(C)c1=O	+	3%	?	0%	-8%	42*
COC(=O)Cn1cc(/C=N/NC(=O)COc2cccc3cccnc23)c2ccccc21	-3	-2%	1%	2%	-14%	2
CCCS(=O)(=O)NC(=O)C1(C)CCCN(C(=O)c2ccc3c(c2)OCO3)C1 (centres undefined)	nt	nt	nt	nt	-19%	nt
NC(=O)Cc1cn(-c2ncc(C(F)(F)F)cc2Cl)c2ccccc12	-20	16%	-8%	?	-13%	-3
COc1ccc(NC(=O)CSc2ncccc2C(=O)OC(C)C)cc1OC	6	?	?	7.9µM*	?	5
OCCNc1nc(Nc2ccccc2)nc(Nc2ccccc2)n1	-15	?	-7%	?	-10%	-1
CN(CCNC(=O)C1CCC(=O)N(Cc2ccc(Cl)cc2)C1)CCc1ccccc1 (centres undefined)	-9	?	20%	11%	-12%	4
CCS(=O)(=O)N1CCc2cc(C(=O)Nc3cc([N+](=O)[O-])ccc3C)ccc21	nt	7%[46.1 µM]	0%[46.1 µM]	nt	?	nt
CCOc1cccc(Nc2ccc([N+](=O)[O-])cn2)c1	nt	-12%[46.1 µM]	-3%[46.1 µM]	?	22%	29*
COCCCNC(=O)[C@H](Cc1c[nH]c2ccccc12)NC(=O)OCc1ccccc1	20	-5%[46.1 µM]	-20%[46.1 µM]	5%	-3%	1
Cc1ccccc1OCC(=O)OCC(=O)Nc1ccc2c(c1)OCO2	nt	-5%	0%	-9%	-6%	nt
COc1ccc(CN2CCC(=O)NC2=O)cc1	2	20%	-1%	10%	-17%	11
CCC(CO)Nc1ccc(-c2nn(C)c(=O)c3ccccc23)cc1[N+](=O)[O-] (centres undefined)	-1	nt	nt	-5%	-13%	-2
Cc1ccccc1NC(=O)c1cc([N+](=O)[O-])ccc1NCCN1C(=O)CCC1=O	31	?	24%	19%	-14%	-2
Cc1ccc2nc(Cl)c(/C=N/Nc3ccc(C(=O)O)cc3)cc2c1	36	nt	nt	17%	-27%	32*
CC(=O)COc1c(-c2ccco2)oc2ccccc2c1=O	-8	nt	nt	-3%	-14%	-3
C[C@H](NC(=O)[C@H]1N2C(=O)c3ccccc3C2SC1(C)C)C(=O)N1CCC[C@H]1C(=O)O (some centres undefined)	-5	nt	nt	1µM*	-6%	-3
CN(C)C(=O)CSc1ncccc1-c1nc2ccccc2[nH]1	-8	0%	6%	-14%	2%	1
Brc1ccccc1-n1nnc(-c2ccnc3ccccc23)n1	22	nt	nt	?	27%	19*
Cc1cccc(NC(=O)COc2ccccc2C(=O)NC(C)c2ccccc2)c1 (centres undefined)	-20	?	?	10µM*	-18%	6
COc1ccccc1/C=N/Nc1cc(C)nc2ccc(C)cc12	nt	-3%[46.1 µM]	21%[46.1 µM]	?	4%	26*
COc1cc2c(cc1OC)CN(c1nc(-c3cccnc3)nc3ccccc13)CC2	14	?	?	14µM*	16µM*	-2
